In assay [1] the target is Lysosomal acid glucosylceramidase (Homo sapiens) (UniProt P04062). Nature of the assay: Glucocerebrosidase-p2 (AID 348; in the data active means potency below about 10 µM; further: potency means the concentration at half of the fitted maximal effect). The note with it: purified GBA, blue fluorogenic substrate, 40 min. In a few lines:
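Compounds titrated from 0.6 nM upwards against 0.2 nM enzyme in pH 5.9 citric acid/KH2PO4, taurocholate, tween-20; blue fluorogenic substrate 80 uM, 40 min room temperature, stopped and read Ex 365/Em 440 for AC50.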

Assay [2] can be described thus: AP1 Signaling Pathway (AID 357). Further: on the % scale 0 is the no-effect control and ±100 the full control effect. Particulars: ME-180 AP-1-bla reporter, EGF-induced, beta-lactamase ratio, 5 h; at 7.69 µM (top of the series) unless noted. An outline of the steps: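 In this screen, ME-180 cells in Opti-MEM with 0.5% dialyzed FBS received EC50 EGF and compound titrations for 5 h. AP-1 reporter beta-lactamase was detected via CCF4 ratio, giving AC50 for positive and negative modulators.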

Assay [3] deals with Glucocorticoid receptor (Homo sapiens) (UniProt P04150). Nature of the assay: GR-GFP Redistribution (AID 450;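 active means compounds whose dose series gives a full or clear partial fitted curve of increased nuclear translocation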; further: potency means the concentration at half of the fitted maximal effect). The note with it: U2OS GR-GFP nuclear translocation, laser cytometry, 2 h.
Chain of Glucocorticoid receptor (Homo sapiens) (P04150 whole entry, looked up, the tested form may be a part): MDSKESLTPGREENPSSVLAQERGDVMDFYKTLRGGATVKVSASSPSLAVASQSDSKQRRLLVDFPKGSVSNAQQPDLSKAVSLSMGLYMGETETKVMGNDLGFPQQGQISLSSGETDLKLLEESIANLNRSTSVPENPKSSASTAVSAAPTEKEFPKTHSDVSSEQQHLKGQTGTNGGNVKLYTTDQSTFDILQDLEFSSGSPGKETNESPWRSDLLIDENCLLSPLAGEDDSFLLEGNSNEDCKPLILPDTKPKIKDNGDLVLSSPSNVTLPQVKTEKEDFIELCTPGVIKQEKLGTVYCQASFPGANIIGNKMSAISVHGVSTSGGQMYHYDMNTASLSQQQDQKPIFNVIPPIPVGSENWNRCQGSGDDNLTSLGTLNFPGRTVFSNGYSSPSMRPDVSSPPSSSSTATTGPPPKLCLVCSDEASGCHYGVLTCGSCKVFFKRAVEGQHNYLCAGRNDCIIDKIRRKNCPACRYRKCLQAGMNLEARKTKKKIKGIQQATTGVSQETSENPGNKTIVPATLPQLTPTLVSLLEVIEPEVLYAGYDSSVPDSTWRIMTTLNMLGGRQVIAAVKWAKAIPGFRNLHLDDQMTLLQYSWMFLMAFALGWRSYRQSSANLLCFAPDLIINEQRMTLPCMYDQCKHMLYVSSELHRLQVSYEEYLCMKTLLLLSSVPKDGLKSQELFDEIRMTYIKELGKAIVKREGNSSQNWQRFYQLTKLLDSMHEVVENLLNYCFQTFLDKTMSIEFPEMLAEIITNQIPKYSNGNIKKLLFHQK
The target is the same in assay [4]. Nature of the assay: GR-EFC Redistribution (AID 451; calls by dose curve; further: potency means the concentration at half of the fitted maximal effect). The note with it: CHO-K1 GR-EFC translocation, beta-gal luminescence, 2 h. An outline of the steps: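 CHO-K1 cells stably expressing nuclear-localized β-gal enzyme acceptor and GR fused C-terminally to the enzyme donor fragment; ligand-driven nuclear translocation restores β-gal by complementation. Compounds titrated up to 46 uM final, 2 h at 37 °C; luminescence read.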

The target of assay [5] is Mitogen-activated protein kinase 10 (Mus musculus) (UniProt Q61831). Nature of the assay: JNK3 AlphaScreen Assay (AID 530).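 Further: kinase came from lysate of stimulated human HepG2 cells; signal reports phosphorylation of biotinylated GST-cJun 1-79 at Ser73 with 10 µM ATP; on the % scale 0 is the no-effect control and ±100 the full control effect.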 An outline of the steps:
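Inhibitors reduce antibody binding to phosphorylated biotin-cJun, lowering AlphaScreen luminescence. Lysates from HepG2 cells pre-activated by IL-1beta plus TNF-alpha supplied JNK3; compounds were titrated.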

In assay [6] the target is 3',5'-cyclic-AMP phosphodiesterase 4B (Homo sapiens) (UniProt Q07343). The assay is described as follows: qHTS Assay for Inhibitors of PDE-IV (AID 607; active means well fitted activation curve with a large enough effect in the main read-out, with a control signal flat, not every such curve was filed as active; further: % of control where 0% means no effect). In a few lines:
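The readout is membrane depolarisation from a cAMP-sensing CNG channel, detected with a potential dye at ex 535/em 590. Cells were HEK293-derived (endogenous PDE-IV) at 1000 cells/well, titrated up to 22.9 uM final.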

Assay [7] has as its target Cytochrome P450 3A4 (Homo sapiens) (UniProt P08684). The assay is described as follows: qHTS Assay for Activators of Cytochrome P450 3A4 (AID 885; active means well fitted curve in the direction sought with a large enough effect; an effect the other way counts as inactive or inconclusive; further: nearly all actives have a fitted effect of over 65% in size). An outline of the steps: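 Steps: enzyme/substrate mix dispensed; compound added, 10 min RT; NADPH regeneration solution added, 60 min RT; luciferin detection buffer stops reaction; 20 min later luminescence measured.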
The target in assay [8] is Cytochrome P450 2D6 (Homo sapiens) (UniProt P10635). Nature of the assay: qHTS Assay for Inhibitors and Substrates of Cytochrome P450 2D6 (AID 891; active means well fitted curve in the direction sought with a large enough effect; an effect the other way counts as inactive or inconclusive; further: potency means the concentration at half of the fitted maximal effect; nearly all actives have a fitted effect of over 60% in size). An outline of the steps: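 Human CYP2D6 (5 nM) with 30 uM Luciferin-ME EGE (at Km) in 100 mM KPO4, compound preincubated 10 min, then NADPH regeneration system for 60 min at room temperature. Luciferin read by luminescence; normalized to 1.43 uM quinidine.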
Chain of Cytochrome P450 2D6 (Homo sapiens) (P10635 whole entry, looked up): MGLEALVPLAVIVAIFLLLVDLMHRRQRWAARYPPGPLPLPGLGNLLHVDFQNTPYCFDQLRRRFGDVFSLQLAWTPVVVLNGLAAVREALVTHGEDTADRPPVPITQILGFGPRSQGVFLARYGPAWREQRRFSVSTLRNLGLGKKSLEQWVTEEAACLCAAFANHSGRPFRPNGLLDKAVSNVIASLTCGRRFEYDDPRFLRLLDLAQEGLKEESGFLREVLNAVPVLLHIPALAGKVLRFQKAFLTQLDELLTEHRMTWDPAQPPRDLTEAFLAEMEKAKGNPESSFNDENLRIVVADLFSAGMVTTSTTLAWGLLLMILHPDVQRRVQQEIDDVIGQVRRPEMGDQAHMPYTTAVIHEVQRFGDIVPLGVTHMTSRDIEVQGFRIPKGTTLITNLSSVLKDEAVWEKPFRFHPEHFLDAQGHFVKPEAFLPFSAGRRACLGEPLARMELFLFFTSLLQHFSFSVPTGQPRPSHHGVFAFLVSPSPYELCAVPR

Assay [9] concerns the target Cytochrome P450 1A2 (Homo sapiens) (UniProt P05177). Nature of the assay: p450-cyp1a2 (AID 410; calls by dose curve; further: potency means the concentration at half of the fitted maximal effect;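 on activity change, negative = inhibition: -100% = full effect of reference inhibitor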). An outline of the steps:
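Luminescent readout of luciferin formed from Luciferin-ME by human CYP1A2; data normalized against complete inhibition by 57 uM furafylline. Enzyme 20nM, substrate 100uM at Km, 100mM KPO4 buffer, 60 min reaction at room temperature.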

A short description of assay [10]: NFAT Signaling Pathway (AID 444).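 Further: carbachol stimulus at about its EC50 of 1 µM final; on the % scale 0 is the no-effect control and ±100 the full control effect.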 The note with it: Jurkat NFAT-bla M1, carbachol, beta-lactamase ratio, 5 h; at 7.69 µM (top of the series) unless noted. In a few lines:
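Jurkat cells carrying an NFAT-driven β-lactamase reporter and co-transfected muscarinic M1 receptor were treated with compound plus carbachol (1 uM final, an EC50 level) for 5 h at 37 °C. CCF4 loading followed for 1 h at RT; 460/530 nm ratio gave %activity.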

Assay [11] in a line: Stat Signaling Pathway (AID 446).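 Further: ME-180 cervical cancer cells given 40 pM IL-6 alongside compound; SIE-controlled beta-lactamase reporter measured as 460/530 nm FRET emission ratio; on the % scale 0 is the no-effect control and ±100 the full control effect.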 The note with it: ME-180 SIE beta-lactamase reporter, IL-6 stimulated, 5 h; at 7.69 µM (top of the series) unless noted. An outline of the steps: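 Screening format detects activators and inhibitors alike: ME-180 SIE-bla cells stimulated at 40 pM IL-6 for 5 hrs with compound, then dual-emission beta-lactamase read at 405 nm excitation.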
Assay [12] concerns the target Cytochrome P450 2C9 (Homo sapiens) (UniProt P11712). Nature of the assay: qHTS Assay for Inhibitors and Substrates of Cytochrome P450 2C9 (AID 883; active means well fitted curve in the direction sought with a large enough effect; an effect the other way counts as inactive or inconclusive; further: potency means the concentration at half of the fitted maximal effect; nearly all actives have a fitted effect of over 60% in size). An outline of the steps:
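CYP2C9 deoxyluciferin hydroxylation, 37C, 60 min with NADPH regeneration; 10nM enzyme, 100uM Luciferin-H (KM). Glo detection reagent stopped reaction; luminescence normalized to sulphaphenazole (57uM) full inhibition.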

Assay [13] addresses Cytochrome P450 2C19 (Homo sapiens) (UniProt P33261). Nature of the assay: qHTS Assay for Inhibitors and Substrates of Cytochrome P450 2C19 (AID 899; active means well fitted curve in the direction sought with a large enough effect; an effect the other way counts as inactive or inconclusive; further: potency means the concentration at half of the fitted maximal effect; nearly all actives have a fitted effect of over 60% in size). An outline of the steps: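 In 50mM KPO4, the reaction held 5nM enzyme and KM-level (10uM) Luciferin-H EGE; it ran 60 min at 37C after NADPH regeneration and a 10 min compound preincubation. Luminescence values were scaled to 57uM ketoconazole as complete inhibition.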

The nature of assay [14]: qHTS Assay for Identification of Small Molecule Agonists for Hypoxia Response Element Signaling Pathway (AID 914; active means well fitted activation curve with a large enough effect in the signal ratio, with a control signal flat, not every such curve was filed as active; the % refers to the signal ratio; further: % of control where 0% means no effect). The note with it: ME-180 (cervical carcinoma) HRE-bla reporter, beta-lactamase ratio, CoCl2, 17 h; activation: active compounds read high. An outline of the steps: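 AC50 values come from titration-series %Activity, taken as the 460/530nm ratio of CCF4 fluorescence (excitation 405nm). CellSensor HRE-bla ME-180 cells were treated 17 hours at 37 C with compound plus an EC50 level of CoCl2.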

Structures are written as SMILES. A number with no mark means an inactive call. Records with an inconclusive call do not appear. The source made the active and inactive calls. Unless noted, the call rests on the fitted dose curve; in most records, active means well fitted curve in either direction with a large enough effect (not every such curve was filed as active); inconclusive means small, poorly fitted or top-dose-only effect, or another doubt; inactive means flat fitted curve, though single readings scatter.

Chain of 3',5'-cyclic-AMP phosphodiesterase 4B (Homo sapiens) (Q07343 whole entry, looked up): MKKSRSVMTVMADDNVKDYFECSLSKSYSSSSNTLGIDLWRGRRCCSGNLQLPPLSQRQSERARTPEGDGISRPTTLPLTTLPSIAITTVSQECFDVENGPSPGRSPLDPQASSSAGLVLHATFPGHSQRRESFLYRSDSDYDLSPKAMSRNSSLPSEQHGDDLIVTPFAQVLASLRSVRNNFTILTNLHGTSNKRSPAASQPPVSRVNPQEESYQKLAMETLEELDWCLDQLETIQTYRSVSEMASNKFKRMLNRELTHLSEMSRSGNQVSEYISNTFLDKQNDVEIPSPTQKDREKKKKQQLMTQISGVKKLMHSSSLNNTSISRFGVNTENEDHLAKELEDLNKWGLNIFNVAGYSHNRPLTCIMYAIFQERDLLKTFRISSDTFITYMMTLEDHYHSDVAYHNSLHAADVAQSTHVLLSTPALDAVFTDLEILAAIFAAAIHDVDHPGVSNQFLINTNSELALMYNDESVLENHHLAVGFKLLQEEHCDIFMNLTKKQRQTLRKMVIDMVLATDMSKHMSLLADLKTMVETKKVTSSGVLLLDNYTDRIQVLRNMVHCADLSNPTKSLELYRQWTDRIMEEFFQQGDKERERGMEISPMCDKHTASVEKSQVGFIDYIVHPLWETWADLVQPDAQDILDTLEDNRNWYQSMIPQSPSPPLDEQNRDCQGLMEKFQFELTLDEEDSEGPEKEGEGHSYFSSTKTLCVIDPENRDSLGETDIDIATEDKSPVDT
Chain of Cytochrome P450 1A2 (Homo sapiens) (P05177 whole entry, looked up): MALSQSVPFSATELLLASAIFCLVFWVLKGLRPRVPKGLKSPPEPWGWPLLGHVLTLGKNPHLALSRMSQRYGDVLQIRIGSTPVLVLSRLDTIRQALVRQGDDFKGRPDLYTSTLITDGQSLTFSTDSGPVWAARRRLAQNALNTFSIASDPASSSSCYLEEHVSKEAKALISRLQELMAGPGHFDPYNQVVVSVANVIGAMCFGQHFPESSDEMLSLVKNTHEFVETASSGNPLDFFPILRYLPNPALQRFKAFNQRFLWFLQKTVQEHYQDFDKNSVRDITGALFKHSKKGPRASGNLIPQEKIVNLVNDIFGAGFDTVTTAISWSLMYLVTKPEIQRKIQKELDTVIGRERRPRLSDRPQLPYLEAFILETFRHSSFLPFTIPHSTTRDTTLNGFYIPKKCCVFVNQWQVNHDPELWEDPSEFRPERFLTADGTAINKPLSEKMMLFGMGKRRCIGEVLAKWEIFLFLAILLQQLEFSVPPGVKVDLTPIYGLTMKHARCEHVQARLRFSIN
Chain of Lysosomal acid glucosylceramidase (Homo sapiens) (P04062 whole entry, looked up): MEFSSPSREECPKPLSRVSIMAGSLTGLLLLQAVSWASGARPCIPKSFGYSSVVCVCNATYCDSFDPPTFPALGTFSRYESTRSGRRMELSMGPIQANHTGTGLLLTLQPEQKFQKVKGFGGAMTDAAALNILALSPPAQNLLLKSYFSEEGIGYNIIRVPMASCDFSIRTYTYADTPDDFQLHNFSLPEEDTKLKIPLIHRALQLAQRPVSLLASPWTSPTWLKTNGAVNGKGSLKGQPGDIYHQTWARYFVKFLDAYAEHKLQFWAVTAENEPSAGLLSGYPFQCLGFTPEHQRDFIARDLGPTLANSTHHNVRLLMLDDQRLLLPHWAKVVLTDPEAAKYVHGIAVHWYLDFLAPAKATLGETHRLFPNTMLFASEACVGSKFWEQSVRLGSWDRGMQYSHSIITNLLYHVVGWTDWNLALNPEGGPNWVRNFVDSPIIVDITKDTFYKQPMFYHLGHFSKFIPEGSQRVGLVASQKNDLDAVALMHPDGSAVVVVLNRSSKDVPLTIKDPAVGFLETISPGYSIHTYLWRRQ
Chain of Cytochrome P450 3A4 (Homo sapiens) (P08684 whole entry, looked up): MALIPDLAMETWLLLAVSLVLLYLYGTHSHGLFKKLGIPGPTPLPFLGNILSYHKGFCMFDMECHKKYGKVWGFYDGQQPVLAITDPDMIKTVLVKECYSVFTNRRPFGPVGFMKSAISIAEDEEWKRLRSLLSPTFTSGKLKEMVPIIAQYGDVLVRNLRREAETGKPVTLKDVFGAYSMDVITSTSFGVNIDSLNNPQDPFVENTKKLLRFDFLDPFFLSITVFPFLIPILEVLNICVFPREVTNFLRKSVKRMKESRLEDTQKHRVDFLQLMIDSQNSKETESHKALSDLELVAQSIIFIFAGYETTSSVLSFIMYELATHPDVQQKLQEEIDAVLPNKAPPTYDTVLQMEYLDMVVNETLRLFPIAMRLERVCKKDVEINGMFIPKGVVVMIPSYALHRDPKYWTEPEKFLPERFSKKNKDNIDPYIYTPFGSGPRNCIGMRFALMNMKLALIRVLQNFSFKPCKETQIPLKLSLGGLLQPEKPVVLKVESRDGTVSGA
Chain of Cytochrome P450 2C19 (Homo sapiens) (P33261 whole entry, looked up): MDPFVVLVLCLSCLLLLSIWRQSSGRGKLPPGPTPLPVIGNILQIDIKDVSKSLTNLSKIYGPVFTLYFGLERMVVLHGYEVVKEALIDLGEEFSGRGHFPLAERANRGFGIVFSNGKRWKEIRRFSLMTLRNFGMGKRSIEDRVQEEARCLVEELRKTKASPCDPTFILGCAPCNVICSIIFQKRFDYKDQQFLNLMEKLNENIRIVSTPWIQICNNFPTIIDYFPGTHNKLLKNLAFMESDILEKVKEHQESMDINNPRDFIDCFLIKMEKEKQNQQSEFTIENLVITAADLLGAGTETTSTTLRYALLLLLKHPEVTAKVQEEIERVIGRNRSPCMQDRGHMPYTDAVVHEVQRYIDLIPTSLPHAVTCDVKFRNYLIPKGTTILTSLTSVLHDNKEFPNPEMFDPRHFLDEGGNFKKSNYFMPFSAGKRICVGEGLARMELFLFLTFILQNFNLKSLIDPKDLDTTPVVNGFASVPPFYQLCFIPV
Chain of Cytochrome P450 2C9 (Homo sapiens) (P11712 whole entry, looked up): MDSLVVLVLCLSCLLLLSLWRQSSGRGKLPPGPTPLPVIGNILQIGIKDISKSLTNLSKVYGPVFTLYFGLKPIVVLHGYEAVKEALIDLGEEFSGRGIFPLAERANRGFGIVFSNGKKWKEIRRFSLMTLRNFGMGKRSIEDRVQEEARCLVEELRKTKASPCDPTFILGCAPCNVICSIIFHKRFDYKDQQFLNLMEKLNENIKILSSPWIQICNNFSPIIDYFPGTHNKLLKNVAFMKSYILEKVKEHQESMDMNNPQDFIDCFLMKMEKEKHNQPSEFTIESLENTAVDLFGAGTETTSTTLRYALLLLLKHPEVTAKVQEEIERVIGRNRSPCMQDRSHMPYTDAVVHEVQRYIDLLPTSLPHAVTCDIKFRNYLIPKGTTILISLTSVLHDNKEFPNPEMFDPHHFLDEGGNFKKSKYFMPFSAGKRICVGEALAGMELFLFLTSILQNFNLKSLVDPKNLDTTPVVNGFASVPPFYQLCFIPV

For `O=[N+]([O-])c1cccc(/C=N\Nc2ccc3ccccc3n2)c1O`, the Potency in assay [1] is > 11.4 µM; in [3] it was > 46 µM; in assay [4], > 9.22 µM; in assay [8], 3.16 µM (active). Besides, the activity change, negative = inhibition in [2] is -13.9%. In addition, the Potency entry in [5], in assay [6] and in assay [7] was “inactive” throughout.
As for `Cn1c(=S)c2[nH]c(SCCCc3ccccc3)nc2n(C)c1=O`, the Potency in assay [1] is > 11.4 µM; in assay [9], 3.16 µM (active); in assay [3] it was > 46 µM; in assay [4] it was > 9.22 µM. For the same molecule, the activity change, negative = inhibition in assay [10] is 3.04%. Moreover, the activity, negative = inhibition in [11] was -23.2%. The Potency result in assay [5] and in assay [6] was “inactive” in each case.
Regarding `CC(=O)Nc1ccc(S(=O)(=O)N=S(C)C)cc1`, the figures for the Potency in assay [1], in assay [3] and in assay [4] were > 11.4 µM, > 46 µM and > 9.22 µM, respectively. Also, the activity change, negative = inhibition in assay [9] is -15.9% [at 2.29 µM]; in assay [10], 3.98%. Further, in [11], the activity, negative = inhibition is -3.32%. Besides, the Potency result in [5] and in assay [6] was “inactive” throughout.
With `CC1CCN(CC[S-])CC1.O.O.[Cl][Pt]`, the results for the Potency in [1], in assay [3] and in assay [4] were > 11.4 µM, > 46 µM and > 9.22 µM, respectively. Further, the activity change, negative = inhibition in [2] is 29.8%. Also, the Potency entry in assay [5] and in assay [6] was “inactive” throughout.
In the case of `c1ccc2cc(NCNc3ccc4ccccc4c3)ccc2c1`, the Potency in [1] was > 11.4 µM; in assay [9], 0.631 µM (active); in assay [3] it was > 46 µM; in assay [4], > 9.22 µM; in assay [12] it was 3.98 µM (active); in [13], 2.51 µM (active). For the same molecule, the activity change, negative = inhibition in [10] was -15.6%. Moreover, in assay [11], the activity, negative = inhibition is -2.06%. The Potency result in assay [5], in assay [6] and in assay [7] was “inactive” in each case.
Turning to `O=C(O)/C=C\C(=O)Nc1ccccn1`, the Potency in assay [1] is > 11.4 µM; in assay [3], > 46 µM; in assay [4], > 9.22 µM. In addition, the Potency result in assay [9], in assay [5] and in assay [6] was “inactive” in each case. In [10], the activity change, negative = inhibition is 11.9%. The activity, negative = inhibition in assay [11] is -1.9%. Also, the activation in assay [14] was 4.82%.

Values taken from PubChem BioAssay (NCATS).
